# High-throughput results from PubChem.
# CCHF vOTU inh: blocks the CCHF virus ovarian tumor domain protease; CCHFV vOTU protease, Pep-AMC fluorescence; inhibition, % at 11.5 µM; hit rate 0.55% among 370,000; AID 651958; in the data active = inhibition above about 30%; note: 0% = vehicle wells with enzyme and 100% = no enzyme wells
# Mtb hypoxia rep: reduces hypoxia-regulated biosensor signal in M. tuberculosis; M. tuberculosis hypoxia-regulated fluorescent reporter, fluorescence; hit rate 0.1% among 300,000; fluorescence inhibition, % (no concentration beside the values); AID 1159583; in the data active = fluorescence inhibition mostly above about 23%, no sharp cut-off; inactive = mostly below about 17%
# DUSP3 inh: blocks human VHR1 dual specificity phosphatase; P51452; recombinant VHR phosphatase, pNPP absorbance; inhibition, % at 13.3 µM; hit rate 0.52% among 290,000; in the data active = inhibition above about 50%
# Target sequence (P51452 whole entry, looked up): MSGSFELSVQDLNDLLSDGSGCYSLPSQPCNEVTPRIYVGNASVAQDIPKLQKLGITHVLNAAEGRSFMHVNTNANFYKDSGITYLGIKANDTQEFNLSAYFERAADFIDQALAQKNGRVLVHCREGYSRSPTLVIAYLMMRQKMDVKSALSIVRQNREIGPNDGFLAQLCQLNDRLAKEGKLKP
# PriA SSB inh: K. pneumoniae PriA-SSBct interaction inhibition; inhibition, % at 33 µM; hit rate 0.6% among 430,000; AlphaScreen SSBct-PriA binding, biotinylated peptide; AID 1272365; in the data active = inhibition mostly above about 37%, no sharp cut-off; inactive = mostly below about 20%;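 note: plate controls were negative control peptide for no effect and reference peptide for full effect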
# 3CLpro inhibitor: SARS-CoV 3CLpro protease inhibition; P0C6X7; recombinant SARS-CoV 3CLpro, quenched FRET peptide cleavage; inhibition, % at 6 µM; hit rate 0.14% among 290,000; AID 1706; in the data active = inhibition above about 12%
# Active calls of the source: *; i = inactive; . = no result shown; + = active, no number; ! = not active in a repeat. Only some compounds are listed: those with a hit (about 1.3% of all), similar ones and a draw of the others.
SMILES,CCHF vOTU inh,Mtb hypoxia rep,DUSP3 inh,PriA SSB inh,3CLpro inhibitor
c1ccc2c(C(c3ccc4c(c3)OCO4)c3c[nH]c4ccccc34)c[nH]c2c1,.,.,.,37*,.
CC(C)(C)c1ccc(C(=O)NCC(=O)N/N=C\c2cccs2)cc1,.,.,.,5,.
COc1ccc(CCC(=O)Nc2cc(N3CCN(Cc4ccccc4)CC3)ncn2)cc1,.,.,.,21,.
O=C(Nc1ccc(Cl)cc1C(=O)c1ccccc1Cl)c1cccs1,.,.,.,-8,.
O=C(NN=Cc1c(O)n(CCc2ccccc2)c(=O)[nH]c1=O)c1ccccc1O,.,.,.,-2,.
c1ccc(C2=NNC(c3ccccn3)=NN2)nc1,-3,0,.,82*!,4
CC(C)NS(=O)(=O)c1ccc(Oc2ncc(C(F)(F)F)cc2Cl)cc1,14,3,-13,-1,-3
O=C(NCCN1CCOCC1)c1ccc(Cl)c(S(=O)(=O)N2CCCC2)c1,-6,-4,41,39*,-2
O=C(N/N=C/c1cccc2cccnc12)c1ccccc1,.,.,.,+,.
COc1ccc(CC2(C)OC(c3ccc([N+](=O)[O-])cc3)=NN2C(C)=O)cc1 (stereo not given),-6,18,-22,45*,-1
CCn1nc(C)cc1C(=O)Nc1sccc1C(=O)NC,.,.,.,-3,.
CCS(=O)(=O)c1ccccc1C(=O)Nc1nc2c(Br)cccc2s1,.,.,.,-17,.
N#Cc1nc(-c2ccccc2Cl)oc1N1CCCCC1,5,.,-28,48*,3
O=C(N/N=C/c1c(O)ccc2ccccc12)c1ccc(Br)o1,-2,.,57*,.,-3
O=C(Nc1cccc2c1CCCC2)c1ccccc1Br,7,8,52*,0,-4
CCOc1ccccc1-n1c(=O)[nH]c2c(C(N)=O)nc(-c3cccs3)nc21,.,.,.,0,.
COc1ccc(F)cc1S(=O)(=O)NCC#CCN(C)Cc1ccccc1,.,.,.,-8,.
Nc1ccc2nc(-c3ccccc3)[nH]c2c1,-319,6,5,16,-1
CCOCc1cc(CN2CCC(CCC(=O)NC3CC3)CC2)ccc1OC,0,19,28,-15,-8
C[C@@H]1CN(c2c(F)c(F)c3c(=O)c(C(=O)O)cn(C4CC4)c3c2F)C[C@H](C)N1,-6,.,58*,5,-4
CN1C(=O)c2ccc(NC(=O)CS(=O)(=O)c3ccc(Cl)cc3)cc2C1=O,.,.,.,-8,.
Cn1ccc(C(=O)N=c2sc3cc(F)ccc3n2C)n1,.,.,.,-10,.
Nc1c(C(=O)Nc2ccc(S(=O)(=O)N3CCCC3)cc2)sc2nc3cc4c(cc3cc12)CCC4,-5,9,51*,1,1
Cc1cccc(Nc2nc(-c3ccncc3)cs2)c1,-2,12,51*,7,-2
COc1ccc(CCN2CC(C(=O)Nc3nnc(Cc4ccccc4)s3)CC2=O)cc1OC (stereo not given),0,-12,.,-1,.
SMILES,CCHF vOTU inh,Mtb hypoxia rep,DUSP3 inh,PriA SSB inh,3CLpro inhibitor
COCC(=O)N1CCCc2ccc(NC(=O)Cc3ccsc3)cc21,.,.,.,35*,.
Cn1c(NC(=O)c2ccco2)c(-c2ccc(Cl)cc2)c(=O)c2ccccc21,3,-2,24,-4,1
Cc1cccc(C)c1NC(=O)CSC1=NC2=C(C(=O)CCC2)C(c2ccccc2C(F)(F)F)C1C#N (stereo not given),.,.,.,-13,.
Cc1c(C(=O)N(C)C)sc2nc(-c3ccccn3)[nH]c(=O)c12,14,.,19,47*,-3
O=C(Nc1ccc(-c2ccc(NC(=O)c3ccc(Oc4ccccc4)cc3)cc2)cc1)c1ccc(Oc2ccccc2)cc1,.,.,.,-22,.
COC(=O)c1ccc(NC(=O)CN2CC(=O)Oc3ccccc32)cc1,.,.,.,45*,.
CON=Cc1ccc(N2CCCC2)c([N+](=O)[O-])c1,.,7,.,39*,.
Cc1cccc(C)c1NC(=O)Cn1c(=O)n(Cc2ccc(F)cc2)c(=O)c2nccnc21,.,.,.,-3,.
Cc1cccc(NS(=O)(=O)c2ccc(C)c(C(=O)NC3CCN(Cc4ccccc4)CC3)c2)c1,-14,-2,.,47*,.
COc1ccc(NC(=O)NNC(=O)c2cc3occc3n2C)c(OC)c1,-15,-6,51*,5,-3
CCCOc1ccc(NC(=O)C2CC(=O)NC(=NN=C(C)/C=C/c3ccc(N(C)C)cc3)S2)cc1 (stereo not given),.,.,.,50,.
COc1ccccc1C(C)Nc1ccc(S(=O)(=O)N2CCN(C)CC2)cc1[N+](=O)[O-] (stereo not given),1,-9,.,57*,.
c1ccc(-c2csc(Nc3ccccn3)n2)cc1,10,7,-1,-6,7
NNc1nc(-c2ccccc2)cc(-c2ccccc2O)n1,.,6,27,40*,-7
COc1ccccc1-c1nc(C#N)c(N2CCC(Cc3ccccc3)CC2)o1,-13,-5,24,16,-2
C/C(=N\NC(=S)Nc1cccc(C)c1)c1cc2ccccc2o1,2,.,11,.,1
C=CCNc1nc(C(=O)OCC(=O)NCc2cccc(Cl)c2)cs1,-7,34*,.,4,.
NCCOc1ccccc1OCCN,-14,14,9,1,0
COc1ccc(CN2C=C3C(=O)C(C)(OC(=O)C4CCCC4)C(=O)C=C3C=C2c2ccsc2)cc1 (stereo not given),9,18,15,0,.
COc1ccc(S(=O)(=O)Nc2ccccc2C(=O)Nc2ccc(OC)cc2[N+](=O)[O-])cc1,.,.,.,44*,.
O=S(=O)(Cc1ccco1)C1CCN(S(=O)(=O)c2ccccc2F)CC1,.,.,.,83*,.
CCCNc1nc(SCC)nc2c1cnn2CCNC(=O)c1c(-c2ccccc2Cl)noc1C,.,.,.,88*,.
O=C1N=C2SCCN2/C1=C\c1ccc(Cl)cc1,3,-4,56*,-10,-4
Cn1c(=O)[nH]c(=O)c2c1n1c(-c3c(F)cccc3Cl)nnc1n2C,.,.,.,3,.
COC(=O)C1=C(c2cccc(OCc3ccccc3)c2)CC2CCC1N2C(=O)NCc1ccc(OC)cc1 (stereo not given),.,4,.,.,.
SMILES,CCHF vOTU inh,Mtb hypoxia rep,DUSP3 inh,PriA SSB inh,3CLpro inhibitor
Cc1ccc(S(=O)(=O)N2CCN(c3ccc(-c4ccc(Cl)cc4)nn3)CC2)s1,.,.,.,-15,.
COc1ccc(NC(=S)NCc2ccc3c(c2)cc(C)n3C)cc1,1,-2,4,75*,-3
Cc1ccc2c(c1)N(Cc1nc(-c3ccc(OCc4ccccc4)cc3)no1)C(=O)CO2,.,.,.,-3,.
CCc1cccc(CC)c1NC(=O)c1cccc(N)c1,-4,.,56*,-6,-3
COc1ccccc1N1C(=O)Cc2ccccc2C1=O,30*,-2,-3,3,1
COc1ccc(Nc2ccc(S(=O)(=O)N3CCCCC3)cc2[N+](=O)[O-])cc1OC,2,-2,-7,70*,1
CN(C)C(=O)CSc1cccc2cccnc12,-22,.,-1,94*,5
Cc1cc(=O)n2[nH]c(=O)c(N=Nc3ccccc3)c2[nH]1,16,6,37,-15,3
O=C(OC(c1ccccc1)c1nccc2ccccc12)c1cc([N+](=O)[O-])cc([N+](=O)[O-])c1 (stereo not given),11,14,15,52*,-3
O=C(O)C1CCC(CNCc2ccncc2)CC1 (stereo not given),-9,18,-2,-6,0
O=C(c1ccc(Br)cc1)c1ccc(N2CCCCC2)c([N+](=O)[O-])c1,.,.,.,46,.
O=C(Cn1ccc2ccccc2c1=O)NCCC(=O)N1CCCCC1,6,2,1,8,0
O=C(Cc1noc2ccccc12)N1CC(c2nc(-c3ccc[nH]c3=O)no2)C1,.,.,.,-4,.
CCCCOCCCn1c(NS(=O)(=O)c2ccc(F)cc2)c(S(=O)(=O)c2ccc(C)cc2)c2nc3ccccc3nc21,.,.,.,67*,.
Cc1cc(N(C)C)nc(CNC(=O)c2snnc2C)n1,.,.,.,4,.
